Data: PubChem BioAssay (NCATS)
Inconclusive results are not listed. Active and inactive are the calls of the source. Calls follow the shape of the dose curve; as a rule, active = well fitted curve in the direction sought with a large enough effect; inconclusive = small, poorly fitted or top-dose-only effect, or another doubt; inactive = no such curve, though single readings can be large; an effect the other way counts as inactive or inconclusive.

Tests used:
[1] = P-glycoprotein substrates identified in KB-8-5-11 adenocarcinoma cell line, qHTS therapeutic library screen (AID 1346987); also: nearly all actives have a fitted effect of over 65% in size
Method in brief: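 Human cervical adenocarcinoma KB-8-5-11 cells, selected in colchicine to over-express P-gp and assayed without it, were exposed for 72 h to titrated compounds. An ATP-based luminescent viability signal gave AC50.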

[2] = qHTS of pediatric cancer cell lines to identify multiple opportunities for drug repurposing: Primary screen for DAOY cells (AID 1347090); also: nearly all actives have a fitted effect of over 55% in size
Method in brief: (§1)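 Viability measured as metabolically active cells via CellTiter-Glo luminescence following 48 hours of compound exposure, 11-point dilutions in confirmatory testing. 500-1,000 cells/well plated 5 hours before dosing; controls were DMSO and 2.3 µM bortezomib.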

[3] = qHTS of pediatric cancer cell lines to identify multiple opportunities for drug repurposing: Primary screen for SJ-GBM2 cells (AID 1347091)
Method in brief: as §1

[4] = qHTS of pediatric cancer cell lines to identify multiple opportunities for drug repurposing: Primary screen for A673 cells (AID 1347092); also: nearly all actives have a fitted effect of over 45% in size
Method in brief: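 A673 cells (500-1,000 cells/well in growth media) were pre-incubated 5 h at 37 degrees C, then exposed to compounds for 48 h. Viability was read as CellTiter-Glo luminescence; concentration-response curves came directly from the primary screen.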

[5] = qHTS of pediatric cancer cell lines to identify multiple opportunities for drug repurposing: Primary screen for SK-N-MC cells (AID 1347093)
Method in brief: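 Metabolically active cells were quantified by ATP-dependent luminescence (CellTiter-Glo, 15 min at room temperature) following 48 h treatment. Cells had been plated at 500-1,000 per well and settled for 5 h beforehand.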

[6] = qHTS of pediatric cancer cell lines to identify multiple opportunities for drug repurposing: Primary screen for BT-37 cells (AID 1347094)
Method in brief: (§2)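 Cells seeded at 500-1,000 cells/well in growth media, rested 5 hours at 37 degrees C, 5% CO2, then dosed; MIPE compounds at 11-point (from 0.78 nM) and NPC at 8-point (from 0.59 nM) final concentrations. Viability by CellTiter-Glo luminescence after 48 hours.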

[7] = qHTS of pediatric cancer cell lines to identify multiple opportunities for drug repurposing: Primary screen for Saos-2 cells (AID 1347097); also: nearly all actives have a fitted effect of over 40% in size
Method in brief: as §2

[8] = qHTS of pediatric cancer cell lines to identify multiple opportunities for drug repurposing: Primary screen for NB1643 cells (AID 1347099); also: nearly all actives have a fitted effect of over 50% in size
Method in brief: as §2

[9] = qHTS of pediatric cancer cell lines to identify multiple opportunities for drug repurposing: Primary screen for LAN-5 cells (AID 1347100)
Method in brief: (§3)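 Viability after 48 h compound treatment at 37C, 500-1,000 cells/well, read as ATP luminescence with CellTiter-Glo. Primary screens used 11-point (MIPE, 0.78 nM-46 µM) or 8-point (NPC, 0.59 nM-46 µM) final concentrations; follow-up screens used 11-point dilutions.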

[10] = qHTS of pediatric cancer cell lines to identify multiple opportunities for drug repurposing: Primary screen for BT-12 cells (AID 1347101); also: nearly all actives have a fitted effect of over 25% in size
Method in brief: (§4)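 Cells (500-1,000/well) rested 5 h, then received compounds for 48 h; metabolically active cells were measured by CellTiter-Glo luminescence. Final concentrations spanned up to 46 µM (MIPE, 11-point) or 0.59 nM-46 µM (NPC, 8-point) in primary screens, 11-point in follow-ups.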

[11] = NS1 protein of Zika virus - qHTS assay to identify small molecule inhibitors in human HEK 293 cells (AID 1347053); also: nearly all actives have a fitted effect of over 55% in size
Method in brief: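 Readout was TR-FRET using paired anti-NS1 antibodies after 24 h infection of HEK 293 cells with ZIKV MR766 (MOI = 0.5). Compound preceded virus by 1 h; reduced signal reflects lower NS1 expression.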

[12] = qHTS of pediatric cancer cell lines to identify multiple opportunities for drug repurposing: Primary screen for TC32 cells (AID 1347089); also: nearly all actives have a fitted effect of over 60% in size
Method in brief: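 Luminescent CellTiter-Glo read-out of metabolically active TC32 cells after 48 h compound exposure. Primary: MIPE 11-point, 0.78 nM–46 µM; NPC 8-point, 0.59 nM–46 µM. Confirmatory: 11-point dilutions.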

[13] = qHTS of pediatric cancer cell lines to identify multiple opportunities for drug repurposing: Primary screen for NB-EBc1 cells (AID 1347095)
Method in brief: as §2

[14] = qHTS of pediatric cancer cell lines to identify multiple opportunities for drug repurposing: Primary screen for SK-N-SH cells (AID 1347098); also: nearly all actives have a fitted effect of over 65% in size
Method in brief: as §4

[15] = qHTS of pediatric cancer cell lines to identify multiple opportunities for drug repurposing: Primary screen for Rh18 cells (AID 1347102); also: nearly all actives have a fitted effect of over 65% in size
Method in brief: as §3

[16] = qHTS of pediatric cancer cell lines to identify multiple opportunities for drug repurposing: Primary screen for U-2 OS cells (AID 1347096); also: nearly all actives have a fitted effect of over 50% in size
Method in brief: as §3

Measured: Potency
Potency is read from the fitted curve at half-maximal effect.

NC(=O)N1CCC(CC(=O)N2CCC([C@H]3c4ncc(Br)cc4CCc4cc(Cl)cc(Br)c43)CC2)CC1
active: [1] 7.43 µM | [2] 23.5 µM | [3] 16.6 µM | [4] 14.8 µM | [5] 14.8 µM | [6] 19.3 µM | [7] 18.7 µM | [8] 14.8 µM | [9] 7.43 µM | [10] 21.7 µM

COc1cccc2c1C(=O)c1c(O)c3c(c(O)c1C2=O)C[C@@](O)(C(=O)CO)C[C@H]3O[C@H]1C[C@H](N)[C@H](O)[C@H](C)O1
active: [11] 0.332 µM | [12] 0.93 µM | [2] 0.935 µM | [3] 0.0526 µM | [4] 0.235 µM | [5] 0.105 µM | [6] 0.122 µM | [13] 0.0469 µM | [7] 1.32 µM | [14] 0.242 µM | [8] 0.526 µM | [10] 0.485 µM | [15] 0.662 µM

O=c1[nH]c(=O)n([C@H]2C[C@@H](O)[C@@H](CO)O2)cc1F
active: [1] 1.66 µM | [12] 0.93 µM | [4] 1.87 µM | [5] 16.6 µM | [6] 0.685 µM | [16] 18.7 µM | [7] 5.9 µM | [8] 14.8 µM | [9] 1.32 µM | [10] 6.11 µM
inactive: [14]

CC(C=CC1=C(C)CCCC1(C)C)=CC=CC(C)=CC(=O)Nc1ccc(O)cc1
active: [1] 24.1 µM | [2] 42.9 µM | [3] 38.2 µM | [4] 2.7 µM | [5] 3.82 µM | [6] 17.7 µM | [13] 3.4 µM | [16] 42.9 µM | [7] 27 µM | [14] 55.5 µM | [8] 17.1 µM | [9] 3.4 µM | [10] 12.5 µM | [15] 42.9 µM

c1ccc2c(Oc3nc(Nc4ccc(N5CCOCC5)cc4)c4ncn(C5CCCCC5)c4n3)cccc2c1
active: [5] 11.8 µM
not listed: [3] | [4] | [10] | [11] | [12] | [13]
inactive: all other assays above

CCC(C(=O)O)C1CCC(C)C(C(C)C(O)C(C)C(=O)C(CC)C2OC3(C=CC(O)[C@@]4(CC[C@](C)(C5CC[C@@](O)(CC)C(C)O5)O4)O3)C(C)CC2C)O1 (some centres undefined)
active: [11] 1.66 µM | [12] 5.23 µM | [2] 11.8 µM | [3] 11.8 µM | [4] 2.35 µM | [5] 0.187 µM | [13] 0.296 µM | [7] 9.35 µM | [14] 12.1 µM | [8] 1.66 µM | [9] 1.05 µM | [10] 0.385 µM | [15] 5.9 µM

CN1CCCN(C(=O)c2cccc(-c3ccc(C=C4C(=O)Nc5ccc(Cl)cc54)o3)c2)CC1
active: [1] 16.6 µM | [3] 16.6 µM | [4] 18.7 µM | [5] 14.8 µM | [7] 23.5 µM | [8] 5.9 µM | [9] 2.09 µM | [10] 24.3 µM | [15] 7.43 µM

c1ccc(CNc2nc(NCc3ccccc3)c3ccccc3n2)cc1
active: [1] 20.9 µM | [4] 4.69 µM | [5] 11.8 µM | [13] 23.5 µM | [14] 6.81 µM | [8] 18.7 µM | [9] 20.9 µM | [10] 24.3 µM
inactive: [12]

NC1=N[C@H]2[C@H](CS[C@H]2CCCCC(=O)O)N1
not listed: [11] | [12] | [13]
inactive: all other assays above

Cc1cnn(C)c1C(=O)Nc1cc(Nc2ccc3c(C=Cc4ccccn4)n[nH]c3c2)ccc1F
active: [1] 5.26 µM | [3] 18.7 µM | [4] 14.8 µM | [6] 24.3 µM | [7] 20.9 µM | [8] 14.8 µM | [9] 14.8 µM | [10] 10.9 µM

FC(F)c1nc2ccccc2n1-c1nc(N2CCOCC2)nc(N2CCOCC2)n1
active: [1] 1.16 µM | [3] 0.0743 µM | [4] 1.18 µM | [5] 0.059 µM | [6] 1.09 µM | [7] 0.526 µM | [8] 1.48 µM | [9] 1.18 µM | [10] 1.22 µM | [15] 0.935 µM

Nc1ncn([C@@H]2O[C@H](CO)[C@@H](O)[C@@H]2O)c(=O)n1
active: [1] 11.8 µM | [4] 4.69 µM | [6] 10.9 µM | [13] 16.6 µM | [8] 4.69 µM | [9] 5.26 µM | [10] 5.44 µM

COC1=C2C[C@@H](C)C[C@H](OC)[C@@H](O)[C@@H](C)C=C(C)[C@H](OC(N)=O)[C@@H](OC)C=CC=C(C)C(=O)NC(=CC1=O)C2=O
inactive: [16]
active: [1] 13.2 µM | [3] 0.743 µM | [4] 4.69 µM | [5] 1.05 µM | [6] 4.32 µM | [13] 0.743 µM | [14] 2.41 µM | [8] 4.18 µM | [9] 8.33 µM | [10] 6.11 µM | [15] 5.9 µM
